Consider 65 compounds from ChEMBL document CHEMBL4513216, “Probing the Open Global Health Chemical Diversity Library for Multistage-Active Starting Points for Next-Generation Antimalarials” (ACS Infect Dis, 2020).

In all, about 68,000 compounds went through this assay and about 2,700 (4%) showed an effect of 50% or more. What follows is part of a selection rich in strong results, with near analogues and random picks from the rest.

In the assay the test system is Plasmodium berghei. Description: Screen against P. berghei liver stage (PbLuc), transformed with Luciferase, at 2uM. Type of assay: functional, HepG2. The conditions noted are these: tested at 2 uM.
As for `Cc1cnc(CN2CCOC(CNc3cccnn3)C2)cn1` (stereo not given), the INHIBITION is reported as 18.31%.

With `O=C(Cc1ccc(S(=O)(=O)C(F)F)cc1)N1CCCC1`, the INHIBITION was determined as 33.7%.

Turning to `CCN1CC(CN(C)Cc2nc(-c3cccc(Cl)c3)oc2C)CC1=O` (stereo not given), the INHIBITION is recorded as 32.26%.

`Cn1cc(C2CCCN2C(=O)CS(=O)(=O)C2CCCC2)cn1` (stereo not given): the INHIBITION is -0.06%.

As to `Cc1nsc(N2CCN(C(=O)Nc3cccc(F)c3)CC2)n1`, the INHIBITION was 45.82%.

In the case of `Cc1ccc(Cl)cc1N1CCC(CNC(=O)Cn2cccn2)C1` (stereo not given), the INHIBITION was found to be -48.41%.

With `CCCN(CCC)C1(Cc2cc(-c3cccc(O)c3)on2)COC1`, the INHIBITION was 50.72%.

With `CN1CCOC(C(=O)N(C)c2ccc3c(c2)CCO3)C1` (stereo not given), the INHIBITION stood at -30.56%.

On to `CN(C)Cc1cnc2n1CCN(C(=O)Cc1cccc(F)c1)CC2`, for which the INHIBITION is reported as 54.82%.

For the compound `CC(C)(C)OC(=O)NCC1CCCCN1Cc1cccnc1` (stereo not given), the INHIBITION was determined as 24.05%.

As to `Cn1nc(Br)c2c(NCCN)ncnc21`, the INHIBITION is 60%.

As for `CCS(=O)(=O)N1C[C@@H](c2nnc(C)o2)C[C@H]2OCC[C@H]21`, the INHIBITION was found to be 11.87%.

As to `CCN(CC)CCCNC(=O)c1nn(CC)cc1Cl`, the INHIBITION is reported as 24.34%.

Turning to `Cc1ccc(CNC(=O)c2ccc(S(=O)(=O)N3C[C@H]4C[C@@H]3CN4)cc2)o1`, the INHIBITION was 44.86%.

As for `Cn1cc(C(=O)Nc2cccc(F)c2)ccc1=O`, the INHIBITION is recorded as -66.38%.

As to `Cc1noc(C)c1-c1cncc(C2CCCN2Cc2cn(C)cn2)n1` (stereo not given), the INHIBITION was 50.32%.

On to `C=c1ccoc1=C1NN=C(CNC2CCCN(c3cccnn3)C2)O1` (stereo not given), for which the INHIBITION is reported as 7.01%.

For the compound `CC1(C)COCCN1C(=O)CCc1nc(-c2ccccn2)no1`, the INHIBITION was -4.89%.

Take `Cc1ccc(F)c(NS(=O)(=O)c2cc3c(c(C(=O)O)c2)OCCO3)c1`: the INHIBITION is reported as -45.83%.

For the compound `CN(C)S(=O)(=O)N1CCC(c2ccncn2)CC1`, the INHIBITION was found to be -5.42%.

Consider `CCOCC1CN(Cc2ccncc2)Cc2nn(C)cc21` (stereo not given), for which the INHIBITION was determined as 7.26%.

`CCc1nc(CNc2nc3c(s2)c(C)nn3C)cs1`: the INHIBITION came to 51.4%.

Take `CCOCCCC(=O)Nc1ccc(OCc2noc(C3CC3)n2)cc1`: the INHIBITION was determined as 18.09%.

On to `Cc1cnc(CN2C[C@H]3CC(Oc4ccccc4)C[C@H]3C2)cn1` (stereo not given in full), for which the INHIBITION is reported as 25.06%.

For `CC1CCN(CCCNS(=O)(=O)c2cc(F)cc(F)c2)CC1`, the INHIBITION is reported as 14.52%.

Turning to `OC(CNCCn1cccn1)c1ccc(C(F)(F)F)cc1` (stereo not given), the INHIBITION was -33.92%.

Turning to `Cc1ccc(-c2cc(CS(=O)(=O)NC3CCCNC3=O)on2)cc1` (stereo not given), the INHIBITION stood at 42.79%.

As for `COc1ccc(C(=O)C2CCCN(CCc3ccccc3)C2)c(OC)c1` (stereo not given), the INHIBITION is -18.81%.

As for `COCCn1cnc2ccc(NC(=O)CCCn3cccn3)cc2c1=O`, the INHIBITION amounted to 52.05%.

On to `Cc1c(CN2CCCC(C(=O)Nc3ccccc3)C2)cc(C#N)n1C` (stereo not given), for which the INHIBITION was 9.63%.

Consider `Cc1cnn(CC(C)NCC(=O)Nc2ccc(Cl)cn2)c1` (stereo not given), for which the INHIBITION is reported as 42.11%.

With `CC1CCc2nn(CCNC(=O)c3cccs3)c(=O)cc2C1` (stereo not given), the INHIBITION is reported as 28.82%.

`O=C(C1CCC2(CCN(Cc3cccnc3)CC2)CO1)N1CCCC1` (stereo not given): the INHIBITION worked out at -84.83%.

`CCc1nc2ccccc2c(=O)n1CC1(O)CCN(CC(=O)OC)CC1`: the INHIBITION is 28.64%.

Take `Cc1ncc2c(n1)CN(CC(=O)Nc1cccnc1)CC2`: the INHIBITION is 51.94%.

As to `O=C(CN1CCN(c2ncccn2)[C@@H]2CS(=O)(=O)C[C@@H]21)N1CCCCC1`, the INHIBITION is reported as 14.19%.

On to `CN(C)CC(=O)N1CCN(c2cc(N3CCCC3CO)ncn2)CC1` (stereo not given), for which the INHIBITION was determined as -23.06%.

With `O=C1CCC2(CCCN(Cc3ccccc3F)C2)N1CC1CC1` (stereo not given), the INHIBITION is 70.48%.

With `O=C(NCC1CCCN1Cc1ccccc1)NCC1(O)CCC1` (stereo not given), the INHIBITION is -19.78%.

As to `O=C(C1CCCc2[nH]ncc21)N1CCCC1` (stereo not given), the INHIBITION is reported as -10.01%.

Take `O=C(c1cncc(NCC2COc3ccccc3C2)n1)N1CCCCC1` (stereo not given): the INHIBITION was 31.05%.

Take `O=C1CCC[C@]2(CN(S(=O)(=O)N3CCCCC3)C[C@H]2c2cccnc2)N1`: the INHIBITION is reported as -0.64%.

As for `COCCc1noc(CNC(C)(CO)C2CCCCC2)n1` (stereo not given), the INHIBITION is reported as 65.79%.

`CCOCC1CN(Cc2cnn(C)c2)Cc2nn(C)cc21` (stereo not given): the INHIBITION is on record as 19.44%.

`CCOCC(O)CN1CCN(C(=O)c2ccccc2F)CC1` (stereo not given): the INHIBITION was 30.29%.

For `CCc1c(C)nc(SCc2ccccn2)[nH]c1=O`, the INHIBITION was 50.67%.

Regarding `Cc1cccc(COC[C@@]23CCC[C@@H]2CN(S(=O)(=O)N(C)C)C3)n1`, the INHIBITION is reported as 31.96%.

In the case of `Cn1cccc1CN1CCC2(CC1)CN(c1ncccn1)CCO2`, the INHIBITION is -8.63%.

On to `CS(=O)(=O)CCCNC1(c2ccc(Br)cc2)CCC1`, for which the INHIBITION is on record as 55.36%.

Turning to `CC(C)NC(=O)N1CCC2(CCC(=O)N2CCN(C)C)CC1`, the INHIBITION is 16.12%.

With `COc1cc(C#N)ccc1OCC(=O)NS(=O)(=O)c1ccccc1`, the INHIBITION is -0.89%.

Take `COCC(=O)NCC1(COc2cccnc2)C[C@@H](O)[C@@H](O)C1` (stereo not given in full): the INHIBITION is given as -40.44%.

Turning to `CCOCCOC(C)C(=O)Nc1ccc2ccn(CCN(C)C)c2c1` (stereo not given), the INHIBITION amounted to 27.32%.

`COc1c(CNC2CCCN(c3ncccn3)C2)c(C(C)C)nn1C` (stereo not given): the INHIBITION is on record as 56.02%.

With `CCC(CC)c1cc(CNC(=O)N2CCOCC2CC)on1` (stereo not given), the INHIBITION was -8.83%.

For `COc1cc(C2(C(=O)N3CCN(CC(C)O)CC3)CC2)ccc1C` (stereo not given), the INHIBITION is reported as -71.2%.

As to `CCC(O)CN1CCN(C(=O)c2cc(Cl)cc3cccnc23)CC1` (stereo not given), the INHIBITION came out at -28.58%.

In the case of `CCC1=N[C@@]2(CC[C@@H]3CN(Cc4ccc(F)cc4)C[C@@H]32)C(=O)N1C`, the INHIBITION worked out at -22.23%.

Take `COCCc1ncc(CN2C[C@@H](C(=O)O)[C@H](C(C)C)C2)cn1`: the INHIBITION is recorded as -59.6%.

Turning to `N#Cc1ccc(OC2CCN(C(=O)c3ccc(Br)o3)CC2)nc1`, the INHIBITION is given as -2.43%.

Turning to `Cn1cnc2c1C(COCC1CCOCC1)CN(C(=O)c1ccco1)C2` (stereo not given), the INHIBITION worked out at -39.19%.

As to `CCN1CCCC(O)(CNCc2ccc3c(c2)OCO3)C1` (stereo not given), the INHIBITION is reported as 35.84%.

Consider `CCOCCCNC(=O)C1(C)CCC(=O)N1c1ccccc1OC` (stereo not given), for which the INHIBITION was -15.25%.

`CS(=O)(=O)N[C@@H]1CCN(Cc2nccs2)[C@H]1Cc1ccncc1`: the INHIBITION stood at -11.68%.

With `O=C(NCCc1ccccc1)c1cn(CCNCc2cccnc2)nn1`, the INHIBITION is on record as 53.12%.
